We go through 31 molecules from PubChem BioAssay.

Assay [1] can be described thus: P. berghei load reduction in hepatocytes – cell-based, HepG2, luciferase luminescence, HepG2 viability, primary screen (AID 624349).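 Note: 100% = mean of DMSO negative control wells on the same plate.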 To be noted: P. berghei liver stage in HepG2, luciferase luminescence, concentration not given here; parasite load remaining: stronger effect = lower value; viability: measured here: HepG2 viability without parasites.
The nature of assay [2]: liver-stage malaria parasite load reduction – cell-based, known kinase inhibitor set, luminescence, hepatoma host viability (AID 624392; call rule not given here;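 note: infected cells incubated roughly two days before readout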). To be noted: Plasmodium liver stage in hepatoma cells, luciferase luminescence, concentration not given here; liver cell % of control: measured here: host liver cell viability; parasite % of control: stronger effect = lower value.

Where “and” joins values, the source holds several entries; their conditions need not be identical. Equal entries are not always repeated. Calls of active or inactive are those of the source. Cut-off read from the data, not from the text of the source, unless noted: active = parasite load remaining mostly below about 12% (no sharp cut-off); inactive = mostly above about 10%. Numbered stars: 1 amine (or outer) side, 2 acyl side, 3 side chain; on linkers, the order of the positions; unused ones are H or OH. Bridge positions count the residues as written; N and C are the ends. Square brackets hold non-standard residues; d marks the D form. Peptide text beside a SMILES is read from it. * marks the point of attachment. Heptanoyl(6-Me) = CC(C)CCCCC(=O)*; X3 = CC(C)C(CN[*:1])C(=O)[*:2]; Dab = NCC[CH](N)C(=O)O

In the case of `NC(=O)Nc1cc(-c2ccccc2)sc1C(N)=O`, in assay [1], the parasite load remaining is 74.4% (inactive) and the viability (usually a read-out of living cells in per cent, often relative to untreated cells) was 163%.
Regarding `Nc1ncnc2c1cnn2-c1ccccc1`, in assay [1], the parasite load remaining is 72% (inactive) and the viability turned out to be 108%.
For the molecule `N#CCCc1ccc2c(c1)-c1[nH]c3ccc([N+](=O)[O-])cc3c1CC(=O)N2`, in assay [1], the parasite load remaining was 64.4% (inactive) and the viability was found to be 120%.
Take `Nc1nc(Nc2ccc(S(N)(=O)=O)cc2)nn1C(=S)Nc1c(F)cccc1F`: in assay [1], the parasite load remaining is 8.25% (active) and the viability came to 93.1%.
As to `Cc1cncc2cccc(S(=O)(=O)N3CCCN(C(=O)CN)C[C@H]3C)c12`, in assay [1], the parasite load remaining was 43.2% (inactive) and the viability stood at 68.1%.
The like results for `CC(C)(C)c1ccc(S(=O)(=O)Nc2ccc(-n3ccnc3)cc2)cc1` were, in that order, 37.4% (inactive) and 67.1%.
In the case of `c1ccc(-c2cnc(Nc3ccc(OCCN4CCCC4)cc3)s2)cc1`, in assay [1], the parasite load remaining is 46.3% (inactive) and the viability stood at 100%.
With `N#Cc1cnc2cnc(NCc3cccnc3)cc2c1NC1CCCCCC1`, in assay [1], the parasite load remaining was 36% (inactive) and the viability was 65.1%.
With `CC(C)n1cnc2c(NCc3ccccc3)nc(NCCCO)nc21`, in assay [1], the parasite load remaining is 34.6% (inactive) and the viability was 118%.
Turning to `CCCCn1c2ccc(O)cc2c2c3c(c(-c4ccccc4Cl)cc21)C(=O)NC3=O`, in assay [1], the parasite load remaining is 56.2% (inactive) and the viability was 74.7%.
For `CC(C)CCCCC(=O)NC(CCN)C(=O)NC(C(=O)NC(CCN)C(=O)NC1CCNC(=O)C(C(C)O)NC(=O)C(CCN)NC(=O)C(CCN)NC(=O)C(C(C)C)CNC(=O)C(CC(C)C)NC(=O)C(CCN)NC1=O)C(C)O` (configuration not stated) ({Heptanoyl(6-Me)}-[Dab]T[Dab][Dab][Dab]L[X3][Dab][Dab]T; lactam 4-C; configuration not given here), in assay [1], the parasite load remaining was 68.1% (inactive) and the viability was determined as 75.2%.
Take `Cc1ncc2ccccc2c1C#N`: in assay [1], the parasite load remaining is 44.1% (inactive) and the viability turned out to be 86.2%.
With `N=c1ccn2c(n1)O[C@@H]1C2O[C@H](CO)[C@H]1O` (some centres not stated), in assay [1], the parasite load remaining was 234% (inactive) and the viability was determined as 85%.
For the molecule `O=c1[nH][nH]c2nnc(-c3c(-c4ccccc4)nn4ccccc34)cc12`, in assay [1], the parasite load remaining is 41.8% (inactive) and the viability stood at 101%.
Take `Cc1nc2cc3nc(-c4cccs4)cnc3cc2n1C`: in assay [1], the parasite load remaining was 6.62% (active) and the viability was determined as 168%.
As for `COc1cc2nccc(Oc3ccc(NC(=S)NC(=O)c4ccccc4C)cc3)c2cc1OC`, in assay [1], the parasite load remaining is 22.3% (inactive) and the viability stood at 80.3%.
Take `O=C(O)/C=C/c1cc(Br)c(Br)c(Br)c1Br`: in assay [1], the parasite load remaining was 36.5% (inactive) and the viability turned out to be 98.8%.
The like results for `CC(C)C(CO)Nc1nc(Nc2cccc(Cl)c2)c2ncn(C(C)C)c2n1` (configuration not stated) were, in that order, 30.5% (inactive) and 63.2%.
For `CCOc1nc(NC(=O)Cc2cc(OC)ccc2OC)cc(N)c1C#N`, in assay [1], the parasite load remaining is 37.8% (inactive) and the viability came out at 72.7%.
For `N#Cc1cnc2cnc(NCc3cccnc3)cc2c1Nc1ccc(F)c(Cl)c1`, in that order: 47.9% (inactive) and 84.2%.
The like results for `Cn1cc(/C=C2\C(=O)Nc3ccc(S(N)(=O)=O)cc32)c2ccccc21` were, in that order, 59.7% (inactive) and 106%.
With `COC1=C[C@]23CCCN2CCc2cc4c(cc2[C@]3(C)C1OC(=O)[C@@](O)(CCCC(C)(C)O)CC(=O)O)OCO4` (some centres not stated), in assay [1], the parasite load remaining is -0.16% (inactive) and the viability amounted to 37.5%.
For `COc1cc2ncnc(Nc3ccc(OCc4ccccc4)cc3)c2cc1OC`, in assay [1], the parasite load remaining was 51.2% (inactive) and the viability amounted to 119%.
In the case of `Nc1c(O)cccc1C(=O)CC(N)C(=O)O` (configuration not stated), in assay [1], the parasite load remaining is 62.4% (inactive) and the viability came out at 73.1%.
With `Cn1c(O)c(-c2[nH]c3ccccc3c2N=O)c2ccc(Br)cc21`, in assay [1], the parasite load remaining was 27.7% (inactive) and the viability amounted to 171%.
For `O=C1c2ccccc2-c2nc3nnnn3nc21`, in that order: -1.07% (inactive) and 0.01%.
On to `COc1cc(Nc2ncc3ccn(-c4cccc(CCC#N)c4)c3n2)cc(OC)c1OC`, for which, in assay [1], the parasite load remaining was 50.6% (inactive) and the viability came to 164%.
As for `CN(C)c1ccc(/C=C2/C(=O)Nc3ccccc32)cc1`, in assay [1], the parasite load remaining is 34.8% (inactive) and the viability came to 126%.
For `O=C(Nc1ccc(Cl)cc1)c1ccccc1NCc1ccncc1`, in that order: 39.8% (inactive) and 69%.
Regarding `CCN1CCN(Cc2ccc(NC(=O)c3cc(NC(=O)C(=O)c4c[nH]c5ccccc45)cc(OC)c3)cc2C(F)(F)F)CC1`, in assay [2], the liver cell % of control was found to be 92.9% and the parasite % of control is 85.7% (inactive).
As for `CN(c1ccccc1CNc1nc(Nc2ccc3c(c2)CC(=O)N3)ncc1C(F)(F)F)S(C)(=O)=O`, in assay [2], the liver cell % of control is 53.6% and 51.8% and 95%; the parasite % of control was 7.61% (inactive) and 53% (inactive) and 167% (inactive).
